# Results reported in the supplement of paper PMC13172266.
# Structures can show the parent of a compound that is named as a salt.
# Experiments:
# Assay in all cases: cell proliferation relative to vehicle (% of vehicle); higher = less growth inhibition
# Conditions in all cases: 72 h
# [1] = tested on: U2932 TK216-resistant clone 2
# Summary of the method: (§1)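 A library of 348 targeted inhibitors was screened against the ABC-DLBCL cell line U2932, using parental cells and two clones made resistant to an ETS-targeting agent through repeated exposure over almost a year. The cells were cultured at 37°C and 5% CO2 in medium containing 10% FBS and treated at 500 nM or 50 nM for 72 h, after which MTT was added for 4 h, stopped with 25% SDS, and absorbance was read on a Cytation 3. Proliferation is given as the percentage of proliferating cells relative to the vehicle, DMSO.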
# [2] = tested on: U2932 TK216-resistant clone 3
# Summary of the method: as §1
# U2932 parental = tested on: U2932 parental
# Summary of the method: as §1
Structure (SMILES),cell proliferation ([1]; 50 nM),cell proliferation ([1]; 500 nM),cell proliferation ([2]; 50 nM),cell proliferation ([2]; 500 nM),cell proliferation (U2932 parental; 50 nM),cell proliferation (U2932 parental; 500 nM)
C[C@]12CCC(=O)C=C1CC[C@@H]1[C@@H]2[C@@H](O)C[C@@]2(C)[C@H]1CC[C@]2(O)C(=O)CO [Hydrocortisone],95.7,81.2,97.8,85.1,96.1,87.3
CC[C@@]1(O)C(=O)OCc2c1cc1n(c2=O)Cc2cc3cc(O)ccc3nc2-1 [(S)-10-Hydroxycamptothecin],4.11,1.46,7.4,5.84,2.21,0.765
C[C@]1(c2nc3c(C(N)=O)cccc3[nH]2)CCCN1 [Veliparib (ABT-888)],90.3,91.5,98.8,80.8,87,96.6
CN(C)Cc1ccc(S(=O)(=O)n2ccc(/C=C/C(=O)NO)c2)cc1 [Resminostat],99.1,93.8,92,90.4,93.4,84.7
CC(C)C[C@H](NC(=O)[C@H](CCc1ccccc1)NC(=O)CN1CCOCC1)C(=O)N[C@@H](Cc1ccccc1)C(=O)N[C@@H](CC(C)C)C(=O)[C@@]1(C)CO1 [Carfilzomib (PR-171)],-2.48,-4.13,-2.24,-4.17,-1.34,-1.99
O=C(/C=C/c1cccc(S(=O)(=O)Nc2ccccc2)c1)NO [Belinostat (PXD101)],104,48.6,98.1,67.6,90.1,41.8
CC[C@]1(O)C[C@H]2CN(CCc3c([nH]c4ccccc34)[C@@](C(=O)OC)(c3cc4c(cc3OC)N(C=O)[C@H]3[C@@](O)(C(=O)OC)[C@H](OC(C)=O)[C@]5(CC)C=CCN6CC[C@]43[C@@H]65)C2)C1 [Vincristine sulfate],9.22,10,7.89,9.97,10.4,13.4
COc1cc(Nc2ncc3c(n2)-c2ccc(Cl)cc2C(c2c(F)cccc2OC)=NC3)ccc1C(=O)O [Alisertib (MLN8237)],73.6,79.3,61.8,72.8,52.2,53.2
N#Cc1c(Oc2ccc(F)c(NC(=O)Cc3cccc(C(F)(F)F)c3)c2)ccc2nc(NC(=O)C3CC3)sc12,104,92.8,107,103,95.9,98.6
Oc1ccc(-c2nc(-c3ccc(F)cc3)c(-c3ccncc3)[nH]2)cc1,109,105,96.2,98.7,102,99.2
Cn1cncc1[C@@](N)(c1ccc(Cl)cc1)c1ccc2c(c1)c(-c1cccc(Cl)c1)cc(=O)n2C [Tipifarnib],91.9,90.6,71.5,74.9,62.7,62.5
COc1cc2c(c(OC)c1OC)-c1c(cc3c(c1OC)OCO3)CC(C)C(C)C2 (configuration not stated) [Schisandrin B (Sch B)],99.1,104,108,97.6,97.2,95.9
CCc1ccc(/C=C2/SC(=S)NC2=O)cc1,105,103,102,99.4,94.2,104
COc1cc2nccc(Oc3ccc(NC(=O)C4(C(=O)Nc5ccc(F)cc5)CC4)cc3)c2cc1OC [Cabozantinib malate (XL184)],109,109,102,95.7,109,103
CCCCOc1c(C(=O)c2c(F)cc(C)cc2F)c[nH]c2nncc1-2,78.8,59.3,92.2,58.9,89.3,77.1
COc1ccc(F)c(F)c1C(=O)c1cnc(NC2CCN(S(C)(=O)=O)CC2)nc1N,92,53.5,89.4,66.7,90.5,63.3
CS(=O)(=O)c1cccc(CNc2nc(Nc3ccc4c(c3)CCC(=O)N4)ncc2C(F)(F)F)c1,110,101,103,98.3,90.5,82.6
CCN(CC)CCCC(C)Nc1ccnc2cc(Cl)ccc12 (configuration not stated) [Chloroquine Phosphate],98.7,104,116,111,94.1,99.2
NC(=O)c1ncn([C@@H]2O[C@H](CO)[C@@H](O)[C@H]2O)c1N [Acadesine],88.9,94.5,98.7,98.1,102,98.4

Structure (SMILES),cell proliferation ([1]; 50 nM),cell proliferation ([1]; 500 nM),cell proliferation ([2]; 50 nM),cell proliferation ([2]; 500 nM),cell proliferation (U2932 parental; 50 nM),cell proliferation (U2932 parental; 500 nM)
C/C(=C\C(=O)Nc1ccccc1C(=O)O)c1ccc2ccccc2c1,82.5,98.2,109,100,97.4,102
CCN(c1cc(-c2ccc(CN3CCOCC3)cc2)cc(C(=O)NCc2c(C)cc(C)[nH]c2=O)c1C)C1CCOCC1,92.4,80.1,96.4,87.6,89.5,82.5
COc1nc(C)cnc1NS(=O)(=O)c1cccnc1-c1ccc(-c2nnco2)cc1 [Zibotentan (ZD4054)],95.1,104,106,102,97.2,95.2
CS(=O)(=O)CCNCc1ccc(-c2ccc3ncnc(Nc4ccc(OCc5cccc(F)c5)c(Cl)c4)c3c2)o1,101,85.9,94.2,84.4,96.6,97.3
CN1CCC(CNc2ccc3ncc(-c4cccc(OC(F)(F)F)c4)n3n2)CC1 [SGI-1776 free base],103,86.7,105,82.4,95.5,94.1
C[C@@H]1CCN(C(=O)CC#N)C[C@@H]1N(C)c1ncnc2[nH]ccc12,102,104,113,98.5,109,107
Cc1ccc([C@@H]2O[C@H](CO)[C@@H](O)[C@H](O)[C@H]2O)cc1Cc1ccc(-c2ccc(F)cc2)s1 [Canagliflozin],93.3,102,104,104,91.9,87.9
C=C1/C(=C\C=C2/CCC[C@]3(C)[C@@H]([C@H](C)/C=C/[C@H](C)C(C)C)CC[C@@H]23)C[C@@H](O)C[C@@H]1O [Doxercalciferol],104,92.2,101,103,105,98.5
O=C(Nc1ccc(OC(F)(F)F)cc1)c1sccc1NCc1ccnc2ccccc12,105,101,105,109,100,98.9
O=NN(CCCl)C(=O)NC1CCCCC1 [Lomustine],112,103,111,105,101,114
CCC(C)(C)C(=O)O[C@H]1C[C@@H](C)C=C2C=C[C@H](C)[C@H](CC[C@@H]3C[C@@H](O)CC(=O)O3)[C@H]21 [Simvastatin],91.4,88.7,98.4,89.1,90.5,87.4
CC1(C)CNc2cc(NC(=O)c3cccnc3NCc3ccncc3)ccc21 [Motesanib Diphosphate (AMG-706)],103,97.7,104,87.8,97.4,93.9
O=C(NC[C@H](O)CO)c1ccncc1Nc1ccc(I)cc1F,91,88.5,95.7,94.7,92.2,89.5
Cn1cc(-c2ccc3nnc(C(F)(F)c4ccc5ncccc5c4)n3n2)cn1,102,103,106,113,99.8,99.2
CN1CCN(CCCNc2ncc(Cl)c(-c3cc4c(C(=O)NC5CC5)cccc4s3)n2)CC1,101,86.5,98.2,99,95.3,100
CCCCCCCCCCCC1=C(O)C(=O)C=C(O)C1=O [Embelin],90.5,98.8,103,103,100,89.7
O=C(O)c1ccc(O)c2ncccc12,104,107,101,99.2,106,105
O=C(NOCC1CC1)c1ccc(F)c(F)c1Nc1ccc(I)cc1Cl,102,90.6,98.5,90.8,96.2,95.7
